Bioassay records as filed in PubChem.
ADAM17 inh – ADAM17 inhibitors, primary screen, biochemical, QFRET | Disintegrin and metalloproteinase domain-containing protein 17 (Homo sapiens), P78536 | recombinant ADAM17, EDANS/DABCYL FRET peptide cleavage | inhibition, % at 6.95 µM | 370,000 compounds, 0.83% hits;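 active = inhibition above the mean of compounds lying between control limits plus 3 SD, set per campaign, cut at about 8.5% in these data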
Target sequence (P78536 215-824 limits assumed): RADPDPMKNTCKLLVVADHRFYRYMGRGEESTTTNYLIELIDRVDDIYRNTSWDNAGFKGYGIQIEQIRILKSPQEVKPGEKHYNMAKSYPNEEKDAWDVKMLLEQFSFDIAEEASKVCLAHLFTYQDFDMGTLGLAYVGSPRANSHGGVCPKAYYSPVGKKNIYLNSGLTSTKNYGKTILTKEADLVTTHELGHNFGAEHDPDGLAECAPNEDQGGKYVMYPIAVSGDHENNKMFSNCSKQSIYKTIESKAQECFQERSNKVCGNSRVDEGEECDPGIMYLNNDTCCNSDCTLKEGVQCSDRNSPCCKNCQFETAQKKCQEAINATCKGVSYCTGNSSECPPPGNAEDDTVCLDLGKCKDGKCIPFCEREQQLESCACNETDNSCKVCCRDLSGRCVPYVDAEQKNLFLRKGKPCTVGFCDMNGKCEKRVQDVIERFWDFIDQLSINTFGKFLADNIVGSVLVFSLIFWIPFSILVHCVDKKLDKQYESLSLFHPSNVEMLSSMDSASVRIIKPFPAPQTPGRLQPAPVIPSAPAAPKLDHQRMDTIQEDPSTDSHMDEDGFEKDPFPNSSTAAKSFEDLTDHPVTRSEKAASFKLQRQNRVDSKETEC
ADAM10 inh – human ADAM10 inhibitors, primary screen, biochemical, QFRET, HTS; recombinant ADAM10, EDANS/DABCYL FRET peptide cleavage, 3 h; inhibition, % at 7 µM; 370,000 compounds, 0.62% hits; AID 720582, 2013;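 active = inhibition above a per-campaign cutoff equal to the mean of compounds falling between control-based bounds plus 3 SD, cut at about 20% in these data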
FAS TE block – FAS thioesterase domain inhibitors, primary screen, biochemical, fluorescence intensity, uHTS | recombinant FAS-TE, OMFH fluorogenic substrate, fluorescence endpoint | inhibition, % at 15 µM | 360,000 compounds, 0.67% hits | AID 602261, 2012;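 active = compounds whose normalised, plate-corrected inhibition of enzyme fluorescence in the single-dose primary screen is 50% or more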
GRIN3A LBD mod – binders of NR3A ligand-binding domain, primary screen, biophysical, differential scanning fluorimetry, uHTS. NR3A LBD differential scanning fluorimetry, Tm shift; 0% = protein alone, 100% = glycine-bound protein. Tm shift relative to glycine control, % at 25 µM. 340,000 compounds, 2.5% hits. Glutamate receptor ionotropic, NMDA 3A (GRIN3A) ligand-binding domain;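 active = melting temperature shift of at least 10% of the positive control shift, at one fixed dose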
HGIII-sPLA2 inh – human group III sPLA2 inhibitors, primary screen, biochemical, QFRET, BODIPY PC-A2 liposome substrate; Group 3 secretory phospholipase A2 (Homo sapiens), Q9NZ20; QFRET BODIPY PC-A2 liposome hydrolysis, fluorescence; inhibition, % at 12.2 µM; 370,000 compounds, 0.56% hits;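 active = inhibition above mean plus 3 SD of compounds lying within the high and low control bounds, cut at about 19% in these data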
Large screens that a line does not name were inactive. Compounds with a hit are over-represented: about 4.3% of the library has one in this group of screens.

CC(=NNC(=S)N1CCCCC1)c1cccc(C)n1	none
O=C(N/C(=C/c1cccc([N+](=O)[O-])c1)C(=O)N1CCCCCC1)c1cccs1	GRIN3A LBD mod 14.9
O=C(NCCN1CCCC1)C1CC(=O)N(C2CCCCC2)C1 (configuration not stated)	GRIN3A LBD mod 19.5
O=C(NCCNC(=O)Nc1ccc(Cl)cc1)Nc1ccc(Cl)cc1	GRIN3A LBD mod 22
CCCC1CCC2(CCC(=O)N2CCSc2ccccc2)CC1 (configuration not stated)	none (no result: FAS TE block, GRIN3A LBD mod)
O=C(CCCSc1nc(-c2ccco2)cc(C(F)(F)F)n1)Nc1ccc2c(c1)OCO2	ADAM10 inh 25.6
CN(CC(=O)Nc1ccc(F)cc1)C(=O)COC(=O)/C=C/c1cccs1	none
O=c1c(Cl)c(N/N=C/c2ccc(Cl)cc2)cnn1-c1ccccc1	GRIN3A LBD mod 15.8
Cn1c(=O)oc2cc(S(=O)(=O)N3CCN(c4ccccc4F)CC3)ccc21	GRIN3A LBD mod 12
CCCCCCCCCCOC(=O)Cn1c(COc2ccc(Cl)cc2)[n+](C)c2ccccc21	GRIN3A LBD mod 21
CCCCCCC(=O)NC1CCCCN(Cc2ccccc2C)C1=O (configuration not stated)	none (no result: FAS TE block, GRIN3A LBD mod)
Cc1cccc2cc3c(N)c(C(=O)Nc4ccc(N5CCOCC5)cc4)sc3nc12	GRIN3A LBD mod 14
O=C(Nc1ccccc1Cc1ccccc1)c1ccccc1NS(=O)(=O)c1ccc(Cl)s1	GRIN3A LBD mod 34.2
O=C(Nc1nc2ncccn2c1-c1ccc(F)cc1)C1CC1	none (no result: FAS TE block, GRIN3A LBD mod)
O=C1NCCCc2c1no[n+]2[O-]	GRIN3A LBD mod 10.5
CCC1CCc2c(sc(NC(=O)c3ccco3)c2C(N)=O)C1 (configuration not stated)	GRIN3A LBD mod 715.0
CCCC/C=C1/C(c2ccccc2)N(Cc2ccc(OC)cc2OC)C2=NC(c3ccccc3)CC(=O)N21 (configuration not stated)	none (no result: FAS TE block, GRIN3A LBD mod)
CCOC(=O)C(C)Sc1nc2c(c(=O)[nH]c(=O)n2C)n1C/C=C(/C)Cl (configuration not stated)	GRIN3A LBD mod 11
C=CC[C@@H]1NN2C(=O)[C@@H](CCCC)[C@@H]3c4cc5ccccc5cc4C=NN3[C@@H]2c2cc3ccccc3cc21	none (no result: FAS TE block, GRIN3A LBD mod)
O=C(Nc1ccccc1C(=O)OCC(=O)c1c[nH]c2ccccc12)c1ccco1	GRIN3A LBD mod 26
O=C(c1cc(Cl)ccc1F)N1CCCC(c2nc(-c3cccs3)no2)C1 (configuration not stated)	none (no result: FAS TE block, GRIN3A LBD mod)
Cc1cccc2cc3c(N)c(C#N)sc3nc12	GRIN3A LBD mod 36
Cc1nc2ccc(C(=O)Nc3cccc([N+](=O)[O-])c3)cc2s1	GRIN3A LBD mod 21
COC(=O)c1cc(-c2ccccc2)c(=O)n2c1CCC2	none (no result: FAS TE block, GRIN3A LBD mod)
FC(F)Sc1ccc(NC(=S)NC2CCC(NC(=S)Nc3ccc(SC(F)F)cc3)CC2)cc1 (configuration not stated)	GRIN3A LBD mod 17
O=C(Cc1c[nH]c2ccccc12)Nc1ccc(Nc2ccncc2)cc1	none (no result: FAS TE block, GRIN3A LBD mod)
CCc1c(C)sc(NC(=S)N2CC(C)OC(C)C2)c1C(=O)OC (configuration not stated)	GRIN3A LBD mod 13.4
Cc1ccc(S(=O)(=O)N2c3ccccc3C[C@H]2CC=C(c2ccccc2)c2ccccc2)cc1	none (no result: FAS TE block, GRIN3A LBD mod)
CC(C)C[C@@H]1COc2cc(F)ccc2S(=O)(=O)N1C	none (no result: FAS TE block, GRIN3A LBD mod)
O=S1(=O)c2ccc(N3CCC[C@@H]3CO)cc2OCCCN1C1CC1	none (no result: FAS TE block, GRIN3A LBD mod)
COc1ccc(-c2n[nH]c(C)c2-c2cscn2)c(O)c1	none
O=C(/C=C/c1ccccc1)c1ccc(NC2=NCCCS2)cc1	none
O=C(NC(C(=O)N1CCCC1C(=O)NC1CCCC1)c1ccccc1)c1cccs1 (configuration not stated)	none (no result: FAS TE block, GRIN3A LBD mod)
C=CCn1c(CNC(=O)c2cccs2)nnc1SCC(=O)c1ccc(Br)cc1	GRIN3A LBD mod 13
CCn1c(-c2cc(Cl)ccc2OC)n[nH]c1=S	none
COc1ccc(Br)cc1CNC(=O)CCN1C(=O)COc2ccccc21	GRIN3A LBD mod 22.5
COc1cccc(-c2csc(N3CCN(C(=S)Nc4ccc(Cl)cc4)CC3)n2)c1	GRIN3A LBD mod 10.2
C[C@H]1[C@H](c2ccccc2)Oc2cccc(NCCc3ccccc3)c2S(=O)(=O)N1Cc1ccc(F)cc1	none (no result: FAS TE block, GRIN3A LBD mod)
Cc1cc(=O)[nH]c(SCC(=O)Nc2cccc(C)c2C)n1	none (no result: FAS TE block, GRIN3A LBD mod)
CCCCNS(=O)(=O)CC1NCc2cc(OC)ccc21 (configuration not stated)	none (no result: FAS TE block, GRIN3A LBD mod)
Cc1cc([N+](=O)[O-])c2[nH]c(C(=O)N/N=C/c3ccccc3C(=O)O)c(-c3ccccc3)c2c1	GRIN3A LBD mod 29
O=C(Nc1ccc(Br)cc1)c1ccc2ncsc2c1	GRIN3A LBD mod 26.5
CNC(=O)c1ccccc1S(=O)(=O)c1ccccc1C#N	GRIN3A LBD mod 11
O=C1CCCC(=O)C1=C1SCCCS1	GRIN3A LBD mod 11.0
O=S(=O)(c1ccccc1)N1CCN(C(=S)Nc2ccc(F)cc2)CC1	none
COc1ccc2[nH]c(C)c(CCNC(=S)Nc3ccc(F)cc3)c2c1	GRIN3A LBD mod 12
COc1cc(NC(=O)NC2CCCCN(Cc3ccc(Cl)cc3)C2=O)cc(OC)c1 (configuration not stated)	none (no result: FAS TE block, GRIN3A LBD mod)
N#C/C(=C\c1ccncc1)c1nc2ccccc2o1	none
CCOc1ccc2nc(NC(=O)CSc3ccc(Cl)cc3)sc2c1	GRIN3A LBD mod 10.2
CCn1c(O)c(/C=C2\C=NN=C2c2ccc(C)cc2)sc1=S	GRIN3A LBD mod 12.1
NC(=O)c1cccc(NC(=O)Nc2ccc(Cl)cc2)c1	GRIN3A LBD mod 24
Cc1ccc(NC(=O)c2csc(-c3ccccc3)c2C)cc1	none
CN1C(=O)OC(C)(CCc2ccccc2)C1(C)O (configuration not stated)	none
CCOC(=O)C1=C(N)Oc2cc(O)ccc2C1c1cccc(Cl)c1 (configuration not stated)	GRIN3A LBD mod 13
COc1ccccc1NS(=O)(=O)c1ccc(N/N=C/c2ccccc2OCC(=O)O)c([N+](=O)[O-])c1	none
O=C(/C=C/c1cccc([N+](=O)[O-])c1)Nc1cccc(NC(=O)c2ccco2)c1	GRIN3A LBD mod 26.7
COc1ccc2c(c1)-c1c(sn(-c3ccccc3)c1=S)C(C)(C)N2	none
O=C(Cc1cccc(C(F)(F)F)c1)NCc1cccc(Cl)c1	none
Nc1cc(Cl)cc2c1-c1ccc(Cl)cc1C2	GRIN3A LBD mod 23
Cc1ccc(C(=O)NCC(=O)OCc2nc3sc(C)c(C)c3c(=O)[nH]2)cc1	none (no result: FAS TE block, GRIN3A LBD mod)
